The values below come from the supplement of paper PMC6555819.

The subject of this test is PPARg DBDmut:RXRa IVT, anti-PPARg (DBD mutation: PPARg1 K132A/R137A, NR concentration 270 nM, RXRa partner concentration 90 nM). Put plainly: PBM binding z-score (relative to random genomic background probes); higher = stronger binding; sequences stand for … in GC…GCGATTGACAGCGTAGAATGAAGG
The procedure, abridged:
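The probes on custom Agilent 4×180K protein-binding microarrays were double-stranded, with 34-nt variable regions bearing direct-repeat seeds, single-nucleotide variants, half-site ablations and random human genomic background sequences. Incubation lasted 1 h with ligand-free nuclear receptor dimers in PBS pH 7.4, 2% milk, 0.02% Triton X-100, 1 mM DTT, 0.2 mg/mL BSA and 0.4 mg/ml salmon testes DNA. Antibodies against each partner (one per run) detected bound dimers, and fluorescence scans were regression-normalized. Binding z-scores take the random background probes as reference.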
Take ATCTCTAGGTAAAGATAGTTCGGTGAATGCAAAT: the PBM binding z-score is 0.574.

As for TCTAGCAGTCCAGAGGGTCACTCAAGAGGTACGG, the PBM binding z-score is -0.632.

CCTAGCAGGCCAATCTGGGACACTCAAGGCTTGA had a PBM binding z-score of -0.765. Regarding TCTGACAGGTGAAGGTAACTCAGGTACGCAGTCG, the PBM binding z-score stood at 0.246.

For TATACAGGCTCAAAGGCCAGAGTACGAATGTCGA, the PBM binding z-score was 0.383.

For GGAACGAGGGCATTCGAGTTAATAGCATGGCGAT, the PBM binding z-score was -0.564. Then CCTACTGGGCCAATGGTCATTGATTCCAATGCTC, with 0.147; and GCTGCTAGGTCAACTGATGGTCGGCTAAAGCTCG, with 0.404; and ACTCGGAGGACCAAGGTCAGAGCTACGCCAGTGA, with -1.19. Then GGAACGAAGGCAAAGTTGATAGCATCTGTCGACG, with -0.0938; and GGAACGAGGGCATGCGAGTTGATAGCATGGCGAT, with -0.352; and TCTTGTAGATCACGCAGGTTAAGAAAGCCTGAGT, with 0.55. Then TCTTGTAGAACAAGCAGGTTAAGAAAGCCTGAGT, with 0.632; and AATACCGGGTCATCGTAGGCCAGAGTACGCACAG, with 2.58. Regarding CCTAGCAGGCCAATCTGAGTCACTCAAGGCTTGA, the PBM binding z-score is -1.14. Regarding AGTCAAAGTTCATCTAGGTAAGGTAAGATATGCT, the PBM binding z-score was determined as 1.53. On to AGAACAAGGGCAATGAGTTGATAGCACGGGTGGC, for which the PBM binding z-score was found to be 0.287. Then CAAACTAGGGCACAGAGGTCAAAGTCCGTGCGTA, with 4.77; and ATCGAAAGGTCGACGGGGTGAGTATACACCGTTT, with 1.15. TAGCCGAGGTCATGGGCCAGTATACCACGCGAAC returned a PBM binding z-score of 1.31. For TCTAGTTGGTCACGGAGGTAACACACGACGGGTA, the PBM binding z-score was determined as 0.811. On to CCTACTGGGCCAGGGTCATTGATCAGTCAAAGCA, for which the PBM binding z-score was -1.03. Then TCTGCTAGGTCAACGATGGACAGCTAATCTGCTA, with 1.56; and TCATATAGGTAAAGGTTAAAGTCGAACGATATGA, with 1.37.

Sequence ACTAGTAGGCCAAGTTTGGGTCACTCAAACAAAG had a PBM binding z-score of 0.793. Take TCTTGTAGAACAGCAGGTTAAGAAAGCTGGCCAA: the PBM binding z-score was -0.871. Then CCTATTAGTTGACCATAAGGGCTACCGAAGCTCG, with 0.267. Then GCAGACAGGTGAAACGCGGGTAACTCAGGGTGGC, with -0.459.

The sequence CCTAGTTGGTCAGGAGGTCAAACACCGGATATGA returned a PBM binding z-score of 0.223. TCGAGTAGGTTACAAATGGGGCATTCAGCTTTCT returned a PBM binding z-score of 0.207.

Sequence GCTGCTAGGTCAGGTAGGTCAGCTAACGGGTACG showed a PBM binding z-score of -0.274. Regarding CCTAGTTGGTGAAGGTCACACACGCTATAGGTAC, the PBM binding z-score was determined as 1.24. Then CTACCAAGGTGAACAAGGCCGTTGATTACTATTC, with 0.257; and TATACAGGGTCAAAGGCCAGAGTCCGAATGTCGA, with 1.49. Then CGTCCAAGGTCAAAGGTCAGTGTAGAGATGACGG, with 0.888; and GTACGAAGGTGAATAGGTCGTTGATGAGTAGGCG, with -0.159; and CCTTACGGGTCAAGGTTATAGTACGGGTGGTACG, with 0.554. Then ACAATGAGGTTATTAAGATCAGGGAATTGCGGTC, with 1.27; and TCGAGTAGGTTACCAATGGGGCACTCAGCTTTCT, with -0.534; and CCTACTGGGCCATTCAGAGGTCCTTGATCATATG, with -0.401.
